# High-throughput results from PubChem BioAssay.
# An excerpt weighted towards active compounds, which were near 7.3% of everything screened.
# RORg inh = ROR gamma (mouse) transcription inhibition | P51450 | AID 2551 | Drosophila S2 Gal4-RORgamma UAS-luciferase reporter, 20 h | Potency, µM (doses to about 53.6 µM), inactives show at the top dose activity change, negative = inhibition, usual class: inhibitors | 5.4% of 310,000 active; further: nearly all actives have a fitted effect of over 60% in size
# Target sequence (P51450 whole entry, looked up, the tested form may be a part): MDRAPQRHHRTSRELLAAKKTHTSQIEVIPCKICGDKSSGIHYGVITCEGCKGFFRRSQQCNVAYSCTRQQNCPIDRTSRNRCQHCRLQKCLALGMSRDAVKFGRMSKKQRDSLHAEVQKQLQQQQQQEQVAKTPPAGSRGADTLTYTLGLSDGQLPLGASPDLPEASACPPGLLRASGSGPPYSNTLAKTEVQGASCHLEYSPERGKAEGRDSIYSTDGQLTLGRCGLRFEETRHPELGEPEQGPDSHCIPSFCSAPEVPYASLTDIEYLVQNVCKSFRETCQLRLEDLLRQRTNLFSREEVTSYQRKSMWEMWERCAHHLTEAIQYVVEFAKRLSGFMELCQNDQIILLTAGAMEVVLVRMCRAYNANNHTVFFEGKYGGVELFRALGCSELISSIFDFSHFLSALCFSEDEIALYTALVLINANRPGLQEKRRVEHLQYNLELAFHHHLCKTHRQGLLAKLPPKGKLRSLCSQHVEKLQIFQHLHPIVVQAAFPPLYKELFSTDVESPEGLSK
#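 Drosophila Schneider cells stably carrying a metallothionein-driven Gal4 DBD–ROR gamma fusion and a UAS-Photinus luciferase reporter were exposed to compound for 1 hr, then induced with copper sulfate (700 uM final) for 20 hr at ambient temperature before luminescence reading.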
# Tau fluor cs = counter-screen for tau fibril formation inhibitors; tau K18 P301L Alexa594 fluorescence, heparin fibrillization; 0.93% of 280,000 active; Potency, µM (highest dose often 57.7 µM), for the others: top-dose activity change, negative = decrease; AID 1463; further: nearly all actives have a fitted effect of over 55% in size
#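 Human tau K18 P301L (15 uM unlabeled, 0.24 uM Alexa 594-labeled) in 100 mM sodium acetate pH 7 with 20 uM heparin, 6 hr at 37 C. ThT 30 uM added, 1 hr ambient; Alexa 594 FP and total fluorescence read at 555/632 nm.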
# Tau ThT inhib = blocks human tau fibril formation measured by thioflavin T | P10636 | recombinant tau K18 P301L (four-repeat tau fragment), heparin-induced fibrillization, ThT fluorescence | Potency, µM (doses to about 57.4 µM), for the others: at the top dose activity, negative = inhibition, most hits filed as inhibitors | 2.1% of 270,000 active | AID 1460; further: nearly all actives have a fitted effect of over 55% in size
# Target sequence (P10636 561-689 P618L limits assumed): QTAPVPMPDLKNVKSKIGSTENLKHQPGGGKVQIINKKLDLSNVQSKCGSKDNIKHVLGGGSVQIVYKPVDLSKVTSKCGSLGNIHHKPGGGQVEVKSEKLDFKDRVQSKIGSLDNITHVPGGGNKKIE
#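 Tau K18 P301L fragment (15 uM unlabeled plus 0.24 uM Alexa 594-labeled) in 100 mM sodium acetate pH 7 with compound, fibrillization induced by 20 uM heparin for 6 hr at 37 C. Thioflavin T (30 uM) added, fluorescence read after 1 hr (ex 450, em 510 nm).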
# VP16 counter = Gal4-VP16 reporter inhibition counter-screen | Drosophila S2 Gal4-VP16 UAS-luciferase, luminescence, 20 h | Potency, µM (titrated, usually from 53.6 µM), without a hit: at the highest dose activity, negative = inhibition, actives largely listed as inhibitors | 3.5% of 310,000 active;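 further: Gal4-VP16 expression switched on by copper sulfate through the metallothionein promoter; nearly all actives have a fitted effect of over 50% in size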
# Tau FP inhib = inhibitors of human tau fibril formation | K18 P301L tau heparin fibrillization, Alexa594 FP, 6 h | Potency, µM (highest dose often 57.7 µM), without a hit: top-dose activity, negative = inhibition, hits mostly inhibitors | 0.39% of 280,000 active; further: nearly all actives have a fitted effect of over 55% in size
#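 Steps: dispense K18 P301L tau (15 uM plus 0.24 uM Alexa 594 tracer, final) in pH 7 sodium acetate; add compound; add heparin (20 uM final); incubate 6 hr, 37 C; add ThT (30 uM final); after 1 hr ambient, read FP.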
# The depositor's hits bear a star; ? = inconclusive; . = no result given; ! = not confirmed by another sample; [ ] = dose if it differs, or a comment. The call rests on the fitted dose curve; in most records, active means well fitted curve in the direction sought with a large enough effect; inconclusive means small, poorly fitted or top-dose-only effect, or another doubt; inactive means no such curve, though single readings can be large; an effect the other way counts as inactive or inconclusive. On the % scale 0 is the no-effect control and ±100 the full control effect; potency means the concentration at half of the fitted maximal effect.
SMILES,RORg inh,Tau fluor cs,Tau ThT inhib,VP16 counter,Tau FP inhib
CN(C)CCn1c2ccccc2c2nc3ccc([N+](=O)[O-])cc3cc21,7.94µM*,-14.3%,?,11.2µM*,-4.5%
Cc1ccc(-n2c(-c3nn(C)cc3Cl)n[nH]c2=S)cc1,?,0.6%,-6.8%,-18.7%,3.1%
CCOC(=O)c1[nH]c2ccccc2c1NC(=O)c1c(F)cccc1F,.,-22.4%,-8.9%,.,-3.1%
CC12CCC(C1)C(C)(C)C2=O (configuration not stated),1.4%[10 µM],.,.,-2.7%,.
O=C(CC1SC(=Nc2ccccc2)N(CCCO)C1=O)Nc1ccc(Cl)cc1 (configuration not stated),-0.2%,?,4.8%,4.2%[0.365 µM],?
Cc1cccc2nc(CSc3ccc(Cl)cc3)cn12,7.94µM*,-14.5%,?,?,-2.8%
COCc1nnc(NC(=O)c2ccc(S(=O)(=O)N3CCCc4ccccc43)cc2)o1,0.631µM*,-11.4%,-3.9%,3.55µM*,-11.4%
COC(=O)c1ccc2nc(-c3ccc(S(C)(=O)=O)cc3)cn2c1,0.6%,2.7%,-12.8%,-17.0%,3.9%
Cc1ccc2[nH]c(C(=O)Nc3ccc(F)cc3)cc2c1,10µM*,.,.,15.9%,.
CCOc1ccc2nc(SCC(=O)c3ccccc3)sc2c1,?,-24.6%,?,?,-5.1%
CCn1ccnc1CN(C)Cc1cn(-c2ccc(C)cc2)nc1-c1ccc(F)cc1,2.82µM*,-5.8%,?,15.8µM*,-5.6%
O=[N+]([O-])c1ccc(N2CCCC2)cc1NC1CC1,36.3%,-16.5%,14.1µM*,-4.1%,-6.1%
COc1ccc(NC(=S)NCCc2c[nH]c3ccccc23)cc1,14.1µM*,?,?,12.6µM*,13.0%
Cc1cccc(OCCC(=O)Nc2ccc(C)c(S(=O)(=O)N3CCCCC3)c2)c1,?,?,-6.6%,?,-7.4%
C[C@@](Cc1ccc(O)c(O)c1)(NN)C(=O)O,-4.0%,?,14.1µM*!,-4.1%,?
O=Cc1cccc(Oc2ccc([N+](=O)[O-])cc2[N+](=O)[O-])c1,14.1µM*,?,?,3.2%,1.3%
C/C(=N\NC(=S)Nc1c(C)cccc1C)c1cc2ccccc2o1,1µM*,-15.5%,-8.4%,7.08µM*,1.7%
O=C(OC(c1ccc(NS(=O)(=O)c2ccccc2)cc1)(C(F)(F)F)C(F)(F)F)c1ccccc1,14.1µM*,?,?,?,-14.5%
CCCCCC/C(=N/O)c1ccccn1,5.01µM*,-14.5%,-9.3%,15.8µM*,-12.0%
O=C(O)c1cccc(NC(=S)NCc2ccccc2)c1,-3.1%,-0.7%,-5.4%,-2.6%,5.1%
O=C(NNS(=O)(=O)c1ccc(F)cc1)c1cnn(-c2ccccc2)c1C(F)(F)F,?,-10.2%,-3.8%,12.6µM*,1.1%
CO/N=C(\C(=O)NC1C(=O)N2C(C(=O)OCOC(=O)C(C)(C)C)=C(/C=C\c3scnc3C)CSC12)c1csc(N)n1 (configuration not stated),13.6%,-12.3%,?,-4.0%,-13.1%
CC(C)NC(=O)C1CCCN(S(=O)(=O)c2ccc3c(ccn3C)c2)C1 (configuration not stated),.,6.1%,11.5%,.,-2.7%
CCCC(=O)N1CCN(c2ccc(NC(=S)NC(=O)c3cccc(C)c3)cc2)CC1,?,?,8.91µM*,?,-4.3%
COc1ccc(NC(=O)c2ccccc2[N+](=O)[O-])cc1,24.3%,-10.2%,-3.8%,3.6%,-2.2%
SMILES,RORg inh,Tau fluor cs,Tau ThT inhib,VP16 counter,Tau FP inhib
CC(=O)c1cc(CCC(=O)NC2CCCCCC2)oc1C,-20.4%,.,.,0.6%,.
Cc1nnc(NC(=O)CSc2cn(Cc3ccccc3)c3ccccc23)s1,11.2µM*,-17.1%,-13.1%,-18.1%,-2.5%
O=C(N/N=C/c1ccc(-c2cccc([N+](=O)[O-])c2)o1)c1ccc([N+](=O)[O-])cc1,2.51µM*,?,5.62µM*,5.01µM*,10.2%
COc1ccc(C(=O)N/C(=C/c2cccs2)c2nc3ccccc3[nH]2)cc1OC,8.0%,-9.6%,-7.1%,?,-3.8%
CCOC(=O)C1=C(C)N=c2s/c(=C/c3ccccc3)c(=O)n2C1c1ccc(OC)c(OC)c1 (configuration not stated),-0.2%,-9.2%,-15.3%,6.0%,1.0%
CCn1c(-c2ccco2)nc2ccccc21,0.0%[0.365 µM],13.8%,-6.3%,.,7.8%
C(=N\Nc1nc2ccccc2[nH]1)/c1cccs1,3.16µM*,?,5.01µM*,4.47µM*,17.8µM*
CCOC(=O)CN1NC2(CCCCCC2)NC1=S,7.08µM*,-10.3%,-14.1%,-17.3%,10.7%
CCCCN1CCC[C@H]1CNC(=O)c1cc(C#N)c2ccccc2c1OC,-16.4%,.,.,-3.9%,.
CSCC[C@H](NC(=O)OC(C)(C)C)C(=O)N/N=C/c1cccc2cccnc12,7.08µM*,-19.9%,?,15.8µM*,-2.9%
COc1ccc(-c2oc3ncn4nc(-c5ccccc5Cl)nc4c3c2-c2ccc(OC)cc2)cc1,.,1.4%,2.9%,.,-3.5%
CCn1c(O)c(/C=C2\C=Nc3ccccc32)sc1=O,35.7%,-24.8%,-14.1%,?,5.1%
COc1ccccc1NC(=O)NNC(=O)CCc1ccccc1,-34.9%,.,.,-5.2%,.
NS(=O)(=O)c1ccc(CNS(=O)(=O)c2cccc3nonc23)cc1,3.1%,-2.0%,.,-4.8%,2.4%
CCOc1ccc(/C=C2\SC(=S)N(CCC(=O)O)C2=O)cc1,1.12µM*,-1.0%,?,-3.0%,2.7%
Cn1c(NC(=O)c2ccccc2NC(=O)C(C)(C)C)nc2ccccc21,10µM*,-28.9%,?,11.2µM*,-6.5%
COc1ccc(-c2cc(C(=O)Nc3cccc(O)c3)no2)cc1,1.41µM*,.,.,3.16µM*,.
O=C(N/N=C/c1cccc(OCc2ccccc2)c1)c1ccc(Br)cc1,?,-4.8%,2.1%,?,0.6%
CC(=O)c1ccc(Nc2nc3ccccc3nc2NS(=O)(=O)c2cccs2)cc1,27.7%,.,.,-2.4%,.
